Laboratory results: PubChem BioAssay (Tox21)
Inconclusive results are not listed. Activity calls are given as the source filed them. Unless noted, calls come from the whole dose curve; as a rule, active = well fitted curve in the direction sought with a large enough effect in the repeat runs; inconclusive = weak or mixed curves; inactive = no such curve, though single readings can be large; an effect the other way counts as inactive or inconclusive.

Experiments:
[1] = qHTS assay for small molecule agonists of the p53 signaling pathway (AID 651631; calls by dose curve; note: nearly all actives have a fitted effect of over 15% in size)
Method in brief: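 Testing took place in human colorectal HCT-116 cells with stable p53RE-driven beta-lactamase. After 16 h of compound exposure at 37 °C, a FRET substrate was added and fluorescence recorded 2 h later.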

[2] = qHTS assay for small molecules that induce genotoxicity in human embryonic kidney cells expressing luciferase-tagged ATAD5 (AID 651632); note: nearly all actives have a fitted effect of over 15% in size
Method in brief: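 Genotoxicity read-out via ATAD5-luciferase: HEK293T cells, 16 hr compound incubation at 37C, Amplite detection.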

[3] = qHTS assay for small molecule agonists of the p53 signaling pathway - cell viability (AID 651633; calls by dose curve; note: series mostly up to about 83 µM; nearly all actives have a fitted effect of over 30% in size)
Method in brief: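 Viability counter-read: CellTiter-Glo luminescence (30 min, room temperature) in the same p53RE-bla plates. These plates had been exposed to compounds for 16 h at 37 C.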

[4] = qHTS assay for small molecules that induce genotoxicity in human embryonic kidney cells expressing luciferase-tagged ATAD5 - cell viability (AID 651634; calls by dose curve; note: nearly all actives have a fitted effect of over 25% in size)
Method in brief: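 Live-cell protease activity (CellTiter-Fluor, fluorescence) indicates viability. HEK293T cells with luciferase-tagged ATAD5; 15.5 hr compound treatment at 37C.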

[5] = qHTS assay for small molecule disruptors of the mitochondrial membrane potential - cell viability (AID 720634; calls by dose curve;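 note: human HepG2 liver cancer cells; series mostly up to about 83 µM; nearly all actives have a fitted effect of over 20% in size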)
Method in brief: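 Human hepatoma HepG2 cells were treated for 1 hr with test chemicals, then given m-MPI dye and CellTiter-Glo. Cell viability reflects luminescence proportional to cellular ATP.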

[6] = qHTS assay for small molecule disruptors of the mitochondrial membrane potential (AID 720635)
Method in brief: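 Mitochondrial membrane potential tracked with Mito-MPS dye, red aggregates (ex 540/em 590 nm) against green monomers (ex 490/em 535 nm). Compound treatment 1 hr at 37C, dye 30 min in HepG2.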

[7] = qHTS assay to test for compound auto fluorescence at 590 nm (red) in HepG2 cells (AID 720674)
Method in brief: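 1 hr compound incubation on HepG2 cells, 37 C, 5% CO2; plate read ex 540 nm / em 590 nm; intensities reported as Rose Bengal sodium equivalents.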

[8] = qHTS assay to test for compound auto fluorescence at 535 nm (green) in HepG2 cells (AID 720675)
[9] = qHTS assay to test for compound auto fluorescence at 460 nm (blue) in HEK293 cells (AID 720678)
Method in brief: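 Auto fluorescence in the blue band was quantified as triamterene equivalency. HEK293 cells were seeded at 2,000/well, dosed after a 4-5 hr attachment, and kept overnight at 37C before the 405/460 nm reading.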

[10] = qHTS assay to test for compound auto fluorescence at 590 nm (red) in HEK293 cells (AID 720679)
Method in brief: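 Autofluorescence equivalency to Rose Bengal sodium, 540/590nm, in HEK293 cells exposed overnight to 23 nL compound per well.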

[11] = qHTS assay to test for compound auto fluorescence at 535 nm (green) in HEK293 cells (AID 720680)
[12] = qHTS assay to test for compound auto fluorescence at 460 nm (blue) in HEK293 cell free culture (AID 720681)
Method in brief: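 Blue fluorescence (Ex 405/Em 460 nm, triamterene-equivalent) was read immediately after pin transfer of compound or DMSO into medium (DMEM, 10% FBS) without cells.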

[13] = qHTS assay to test for compound auto fluorescence at 535 nm (green) in HEK293 cell free culture (AID 720682)
Method in brief: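 DMEM + 10% FBS, cell-free; cpd or DMSO pinned in; Ex485/Em535 read; output as fluorescein-equivalent signal.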

[14] = qHTS assay to test for compound auto fluorescence at 590 nm (red) in HEK293 cell free culture (AID 720683)
Method in brief: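 Red-channel autofluorescence of compounds in culture medium (DMEM, 10% FBS), no cells, measured at 540/590 nm. Rose Bengal sodium is the reference fluorophore for equivalence.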

[15] = qHTS assay to test for compound auto fluorescence at 460 nm (blue) in HepG2 cell free culture (AID 720685)
Method in brief: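 Compound (23 nL) or DMSO pinned into cell-free MEM with 10% FBS; blue fluorescence read at 405/460 nm excitation/emission, expressed as auto-fluorescence equivalency to triamterene.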

[16] = qHTS assay to test for compound auto fluorescence at 535 nm (green) in HepG2 cell free culture (AID 720686)
[17] = qHTS assay to test for compound auto fluorescence at 460 nm (blue) in HepG2 cells (AID 720687)
Method in brief: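 Blue-channel autofluorescence (Ex/Em 405/460 nm, triamterene-equivalent) was measured after 1 hr compound exposure at 37 C, 5% CO2. Cells were HepG2, plated overnight at 37 C in MEM plus 10% FBS.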

[18] = target: Glucocorticoid receptor (Homo sapiens) (UniProt P04150); experiment: qHTS assay to identify small molecule agonists of the glucocorticoid receptor (GR) signaling pathway (AID 720691; active = well fitted activation curve with a large enough effect in the signal ratio in the repeat runs, not every such curve was filed as active; the % refers to the signal ratio)
Method in brief: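 Beta-lactamase reporter activity, read as fluorescence intensity, was measured in GR-bla HeLa cells exposed to compounds for 18 h at 37 C and then loaded with LiveBLAzer B/G FRET substrate for 2 h at room temperature.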

[19] = target: Glucocorticoid receptor (Homo sapiens) (UniProt P04150); experiment: qHTS assay to identify small molecule antagonists of the glucocorticoid receptor (GR) signaling pathway (AID 720692; active = well fitted inhibition curve with a large enough effect in the signal ratio in the repeat runs, not every such curve was filed as active; the % refers to the signal ratio)
Method in brief: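 Fluorescence from cleaved LiveBLAzer B/G FRET substrate reports GRE-driven beta-lactamase in HeLa cells; compounds are tested against 5 nM dexamethasone (final) over 18 h at 37 C, substrate incubation 2 h at room temperature.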

[20] = qHTS assay to test for compound auto fluorescence at 590 nm (red) in HepG2 cell free culture (AID 720684)
Method in brief: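 Plate contents were MEM with 10% FBS plus test compound or DMSO, no cells. Fluorescence was recorded with 540 nm excitation and 590 nm emission.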

Measured: Potency

Glucocorticoid receptor (Homo sapiens), sequence (P04150 whole entry, looked up): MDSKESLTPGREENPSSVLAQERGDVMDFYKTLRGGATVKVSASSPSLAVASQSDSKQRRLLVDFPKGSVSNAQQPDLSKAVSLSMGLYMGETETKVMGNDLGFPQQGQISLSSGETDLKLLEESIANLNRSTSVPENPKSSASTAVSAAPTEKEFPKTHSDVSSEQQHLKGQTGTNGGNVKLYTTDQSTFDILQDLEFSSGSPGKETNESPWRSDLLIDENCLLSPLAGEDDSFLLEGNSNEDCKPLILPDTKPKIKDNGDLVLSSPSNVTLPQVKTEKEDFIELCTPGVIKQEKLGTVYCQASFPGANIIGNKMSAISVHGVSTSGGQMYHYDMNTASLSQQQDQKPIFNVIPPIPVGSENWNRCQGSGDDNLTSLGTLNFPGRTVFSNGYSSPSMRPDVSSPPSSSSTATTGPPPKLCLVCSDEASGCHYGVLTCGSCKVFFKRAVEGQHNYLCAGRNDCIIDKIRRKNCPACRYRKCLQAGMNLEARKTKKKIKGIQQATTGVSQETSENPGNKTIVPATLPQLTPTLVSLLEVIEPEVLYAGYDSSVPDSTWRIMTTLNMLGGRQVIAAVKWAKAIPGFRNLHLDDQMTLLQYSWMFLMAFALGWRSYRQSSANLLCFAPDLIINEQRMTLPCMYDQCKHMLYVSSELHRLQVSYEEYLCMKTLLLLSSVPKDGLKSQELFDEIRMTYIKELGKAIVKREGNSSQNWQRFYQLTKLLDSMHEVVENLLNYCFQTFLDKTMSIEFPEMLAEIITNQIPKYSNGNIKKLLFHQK

COC(=O)c1ccccc1C(=O)OC
not listed: [20]
inactive: all other assays above

c1ccc2c(c1)oc1ccccc12
not listed: [19]
inactive: all other assays above

O=c1n(Cl)c(=O)n(Cl)c(=O)n1Cl
not listed: [18]
inactive: all other assays above

ClCCBr
not listed: [18] | [19]
inactive: all other assays above

Cc1ccc([N+](=O)[O-])cc1C
not listed: [1] | [6] | [18] | [19]
inactive: all other assays above

Cc1ccc(N)cc1Cl
not listed: [1] | [18] | [19] | [20]
inactive: all other assays above

OCCN(CCO)CCO
not listed: [1] | [2] | [3] | [5] | [6] | [14] | [18] | [19]
inactive: all other assays above

CCOP(=S)(OCC)Oc1cnc2ccccc2n1
not listed: [5] | [6] | [14] | [19]
inactive: all other assays above

C1CC2OC2CC1C1CO1 (stereo unspecified)
not listed: [1] | [6] | [18] | [19]
inactive: all other assays above
